The campaign covered roughly 5,500 compounds. About 2,000 (36%) were called active. Inconclusive results (about 18%) are left out. No stated cut-off is given here; in the data, active means normalized growth mostly below about 0.91 (no sharp cut-off); inconclusive means no clear call, values can overlap the other calls; inactive means mostly above about 0.92. The list shows a part of the results.
Assay: chemical genetic growth profiling, strain panel (AID 1159580);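 further: tested at 20 µM; growth read once vehicle control cultures reached saturation at 30 °C; 1 = growth at the plate median or of vehicle wells; lower values mean less growth of the strain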
Conditions: S. cerevisiae deletion strains, growth OD

Measured: normalized growth

N#Cc1c2ccccc2nc2ccccc12
active: locus YAR019C, strain CDC15, hits give low values 0.818 | locus YBL105C, strain PKC1, hits give low values 0.834 | locus YBR135W, strain CKS1, hits give low values 0.808 | locus YBR136W, strain MEC1, hits give low values 0.827 | locus YBR160W, strain CDC28, hits give low values 0.823 | locus YDL017W, strain CDC7, hits give low values 0.834 | locus YDL028C, strain MPS1, hits give low values 0.825 | locus YDL101C, strain DUN1, hits give low values 0.832 | locus YDL108W, strain KIN28, hits give low values 0.826 | locus YDR052C, strain DBF4, hits give low values 0.829 | locus YDR054C, strain cdc34, hits give low values 0.781 | locus YDR226W, strain ADK1, hits give low values 0.825 | locus YDR477W, strain SNF1, hits give low values 0.678 | locus YER133W, strain GLC7, hits give low values 0.717 | locus YFL009W, strain cdc4, hits give low values 0.813 | locus YFL029C, strain CAK1, hits give low values 0.813 | locus YFR003C, strain YPI1, hits give low values 0.831 | locus YFR028C, strain CDC14, hits give low values 0.832 | locus YGR092W, strain DBF2, hits give low values 0.196 | locus YHR030C, strain SLT2, hits give low values 0.693 | locus YIL147C, strain SLN1, hits give low values 0.822 | locus YJL157C, strain FAR1, hits give low values 0.675 | locus YJR016C, strain ILV3, hits give low values 0.816 | locus YKL048C, strain ELM1, hits give low values 0.746 | locus YKL193C, strain SDS22, hits give low values 0.803 | locus YKL203C, strain TOR2, hits give low values 0.693 | locus YLR113W, strain HOG1, hits give low values 0.638 | locus YLR403W, strain SFP1, hits give low values 0.605 | locus YMR001C, strain CDC5, hits give low values 0.818 | locus YMR277W, strain FCP1, hits give low values 0.817 | locus YNL006W, strain LST8, hits give low values 0.829 | locus YNL161W, strain CBK1, hits give low values 0.823 | locus YNL207W, strain RIO2, hits give low values 0.822 | locus YNL222W, strain SSU72, hits give low values 0.825 | locus YOL078W, strain AVO1, hits give low values 0.803 | locus YOR061W, strain CKA2, hits give low values 0.677 | locus YOR329C, strain SCD5, hits give low values 0.829 | locus YPL031C, strain PHO85, hits give low values 0.616 | locus YPL153C, strain RAD53, hits give low values 0.659 | locus YPL209C, strain IPL1, hits give low values 0.833 | locus YPL256C, strain CLN2, hits give low values 0.708 | locus YPR025C, strain CCL1, hits give low values 0.82 | locus YPR106W, strain ISR1, hits give low values 0.862 | locus YPR111W, strain DBF20, hits give low values 0.843 | strain NNK1, hits give low values 0.846 | strain TSCII, hits give low values 0.811
inactive: locus YDL132W, strain cdc53, hits give low values 0.885 | locus YDL214C, strain PRR2, hits give low values 0.743 | locus YER123W, strain YCK3, hits give low values 0.678 | locus YFR019W, strain FAB1, hits give low values 0.844 | locus YGR040W, strain KSS1, hits give low values 0.716 | locus YGR052W, strain FMP48, hits give low values 0.736 | locus YHR079C, strain IRE1, hits give low values 0.599 | locus YHR082C, strain KSP1, hits give low values 0.72 | locus YHR205W, strain SCH9, hits give low values 0.807 | locus YJL095W, strain BCK1, hits give low values 0.561 | locus YJL128C, strain PBS2, hits give low values 0.87 | locus YJR066W, strain TOR1 (second series), hits give low values 0.728 | locus YJR066W, strain TOR1, hits give low values 0.615 | locus YKL067W, strain YNK1, hits give low values 0.744 | locus YKL101W, strain HSL1, hits give low values 0.761 | locus YLR133W, strain CKI1, hits give low values 0.737 | locus YML070W, strain DAK1, hits give low values 0.726 | locus YMR205C, strain PFK2 (second series), hits give low values 0.761 | locus YNL020C, strain ARK1, hits give low values 0.717 | locus YNL183C, strain NPR1, hits give low values 0.584 | locus YNL307C, strain MCK1 (second series), hits give low values 0.649 | locus YOL136C, strain PFK27, hits give low values 0.742 | locus YOR119C, strain RIO1, hits give low values 0.749 | locus YOR231W, strain MKK1, hits give low values 0.587 | locus YPL204W, strain HRR25, hits give low values 0.693

Reference: PubChem BioAssay AID1159580 (chemical genetic matrix, 2015)
